Tests used:
Format in all cases: functional
Plasmodium falciparum [1] = test: GSK_TCMDC: Inhibition of Plasmodium falciparum 3D7 in whole red blood cells, using parasite LDH activity as an index of growth. Test compounds present at 2uM
Plasmodium falciparum [2] = test: GSK_TCMDC: Inhibition of Plasmodium falciparum Dd2 in whole red blood cells, using parasite LDH activity as an index of growth. Test compounds present at 2uM
HepG2 = test: GSK_TCMDC: Percent inhibition of human HepG2 cell line. Test compounds present at 10uM.

Q: With CC(C)(C)C/C=C\c1ccc(C(=O)NCC2CC2)cc1 as the compound, how does the Inhibition (Plasmodium falciparum [1]) read?
A: 94%

Q: What about the Inhibition (Plasmodium falciparum [2]) of the same compound?
A: 88%

Q: And the Inhibition (HepG2)?
A: 0%

Q: How did the Inhibition (Plasmodium falciparum [1]) turn out when COCCNCc1cccc(-c2ccc(CNC3CCN(Cc4ccccc4)CC3)cc2)c1.O=C(O)C(F)(F)F was run?
A: 100%

Q: And the Inhibition (Plasmodium falciparum [2])?
A: 97%

Q: And the Inhibition (HepG2)?
A: 34%

Q: Which results are given for Cl.O=c1cc(NCCCNCc2cc3ccccc3s2)[nH]c2ccccc12?
A: Inhibition (Plasmodium falciparum [1]): 89%; Inhibition (Plasmodium falciparum [2]): 0%; Inhibition (HepG2): 3%

Q: What does the source list for O=C(NC1CC1)c1ccc(N2CCN(Cc3ccc(Cl)cc3)CC2)nc1.O=C(O)C(F)(F)F?
A: Inhibition (Plasmodium falciparum [1]): 84%; Inhibition (Plasmodium falciparum [2]): 81%; Inhibition (HepG2): 16%

Q: O=C(CNC(=O)c1ccc(O)cc1)Nc1cccc(-c2cccc(-c3nc4cc(C(F)(F)F)ccc4[nH]3)c2)c1 was tested. Which Inhibition (Plasmodium falciparum [1]) did it give?
A: 96%

Q: What about the Inhibition (Plasmodium falciparum [2]) of the same compound?
A: 28%

Q: What about the Inhibition (HepG2) of the same compound?
A: 63%

Q: Which results are given for COc1cc(Cc2cnc(N)nc2N)cc(OCCn2ccccc2=O)c1OC?
A: Inhibition (Plasmodium falciparum [1]): 97%; Inhibition (Plasmodium falciparum [2]): 0%; Inhibition (HepG2): 4%

Q: What does the source list for COc1ccc(O)cc1Cc1cnc2nc(N)nc(N)c2c1C?
A: Inhibition (Plasmodium falciparum [1]): 92%; Inhibition (Plasmodium falciparum [2]): 97%; Inhibition (HepG2): 67%

Q: With CS(=O)(=O)O.Nc1nc(NCC2CCC(CNS(=O)(=O)c3cccc4ccccc34)CC2)nc2ccccc12 (stereo not given) as the compound, how does the Inhibition (Plasmodium falciparum [1]) read?
A: 97%

Q: What about the Inhibition (Plasmodium falciparum [2]) of the same compound?
A: 42%

Q: And the Inhibition (HepG2)?
A: 9%

Q: Which Inhibition (Plasmodium falciparum [1]) does the source give for O=C(NC1CCN(Cc2ccsc2)CC1)c1ccc(-c2cccc(C(F)(F)F)c2)s1.O=C(O)C(F)(F)F here?
A: 88%

Q: What about the Inhibition (Plasmodium falciparum [2]) of the same compound?
A: 3%

Q: And the Inhibition (HepG2)?
A: 48%

Q: Which results are given for Cc1cc(C(=O)CN2C(=O)NC(C)(c3cccc4ccccc34)C2=O)c(C)n1Cc1ccco1 (stereo not given)?
A: Inhibition (Plasmodium falciparum [1]): 90%; Inhibition (Plasmodium falciparum [2]): 23%; Inhibition (HepG2): 0%

Q: What does the source list for COc1ccc(-c2nc3cc4ccccc4nc3[nH]2)c(OCC(O)CNC(C)C)c1.Cl (stereo not given)?
A: Inhibition (Plasmodium falciparum [1]): 98%; Inhibition (Plasmodium falciparum [2]): 96%; Inhibition (HepG2): 19%

Q: With N#Cc1ccc2c(c1)CN(C1CCC(NC(=O)C3=Cc4cc(Cl)ccc4OC3)CC1)CCC2 (stereo not given) as the compound, how does the Inhibition (Plasmodium falciparum [1]) read?
A: 93%

Q: And the Inhibition (Plasmodium falciparum [2])?
A: 8%

Q: What about the Inhibition (HepG2) of the same compound?
A: 0%

Q: How did the Inhibition (Plasmodium falciparum [1]) turn out when COc1ccc(NC(=O)/C=C/c2cc(F)cc(C(F)(F)F)c2)cc1OCCN(C(C)C)C(C)C.O=C(O)C(F)(F)F was run?
A: 97%

Q: What about the Inhibition (Plasmodium falciparum [2]) of the same compound?
A: 21%

Q: And the Inhibition (HepG2)?
A: 18%

Q: Which Inhibition (Plasmodium falciparum [1]) does the source give for CC[C@H]1CN2CCc3cc(OC)c(OC)cc3[C@@H]2C[C@@H]1C[C@H]1NCCc2cc(OC)c(OC)cc21 [EMETINE] here?
A: 100%

Q: What about the Inhibition (Plasmodium falciparum [2]) of the same compound?
A: 99%

Q: And the Inhibition (HepG2)?
A: 43%

Q: Which results are given for COc1ccccc1-c1ccc2nnc(SCC(=O)Nc3ccc4c(c3)OCCO4)n2n1?
A: Inhibition (Plasmodium falciparum [1]): 99%; Inhibition (Plasmodium falciparum [2]): 5%; Inhibition (HepG2): 9%

Q: For Cc1cccc2nc(-c3cccc(-c4ccc(NC(=O)CN5CCOCC5)cc4)c3)[nH]c12, which Inhibition (Plasmodium falciparum [1]) is on record?
A: 94%

Q: What about the Inhibition (Plasmodium falciparum [2]) of the same compound?
A: 12%

Q: And the Inhibition (HepG2)?
A: 59%

Q: For CCOC(=O)CCCc1cc(NC2CCN(C)CC2)nc(Nc2ccc(OC)cc2)n1, which Inhibition (Plasmodium falciparum [1]) is on record?
A: 99%

Q: What about the Inhibition (Plasmodium falciparum [2]) of the same compound?
A: 17%

Q: What about the Inhibition (HepG2) of the same compound?
A: 41%

Q: Which Inhibition (Plasmodium falciparum [1]) does the source give for COc1ccc(CNC2CCN(C)CC2)cc1-c1ccc(S(=O)(=O)NCc2ccccc2)c(C)c1.O=C(O)C(F)(F)F here?
A: 100%

Q: What about the Inhibition (Plasmodium falciparum [2]) of the same compound?
A: 98%

Q: And the Inhibition (HepG2)?
A: 81%

Q: With Cc1cccc2nc(-c3ccc(-c4cccc(NC(=O)NCc5ccc(F)cc5)c4)cc3)[nH]c12 as the compound, how does the Inhibition (Plasmodium falciparum [1]) read?
A: 100%

Q: What about the Inhibition (Plasmodium falciparum [2]) of the same compound?
A: 100%

Q: What about the Inhibition (HepG2) of the same compound?
A: 82%

Q: With COc1ccccc1-n1c(-c2ccc3ccccc3c2)csc1=NC(=O)c1ccccc1 as the compound, how does the Inhibition (Plasmodium falciparum [1]) read?
A: 93%

Q: What about the Inhibition (Plasmodium falciparum [2]) of the same compound?
A: 79%

Q: And the Inhibition (HepG2)?
A: 0%

Q: Which Inhibition (Plasmodium falciparum [1]) does the source give for COc1ccc2[nH]c3ccccc3c(=O)c2c1 here?
A: 87%

Q: And the Inhibition (Plasmodium falciparum [2])?
A: 75%

Q: And the Inhibition (HepG2)?
A: 0%

Q: Which Inhibition (Plasmodium falciparum [1]) does the source give for CC(C)(C)c1ccccc1SC1=C(O)CC2(CCNCC2)OC1=O.Cl here?
A: 99%

Q: What about the Inhibition (Plasmodium falciparum [2]) of the same compound?
A: 0%

Q: And the Inhibition (HepG2)?
A: 0%

Q: With COc1ccc(Nc2cc(C)c3cc(NC(=O)c4ccncc4)ccc3n2)cc1 as the compound, how does the Inhibition (Plasmodium falciparum [1]) read?
A: 98%

Q: And the Inhibition (Plasmodium falciparum [2])?
A: 26%

Q: And the Inhibition (HepG2)?
A: 0%

Q: Which Inhibition (Plasmodium falciparum [1]) does the source give for O=C(Nc1cccc(-c2cccc(-c3nc4ccccc4[nH]3)c2)c1)c1ccncc1 here?
A: 99%

Q: And the Inhibition (Plasmodium falciparum [2])?
A: 38%

Q: What about the Inhibition (HepG2) of the same compound?
A: 27%

Q: Which Inhibition (Plasmodium falciparum [1]) does the source give for Cn1c2c(c3ccccc31)CN(CCC1(c3ccc(Cl)c(Cl)c3)CN(C(=O)c3ccccc3)CCO1)CC2 (stereo not given) here?
A: 97%

Q: What about the Inhibition (Plasmodium falciparum [2]) of the same compound?
A: 88%

Q: What about the Inhibition (HepG2) of the same compound?
A: 10%

Q: What does the source list for O=C(O)C(F)(F)F.OCC1CCCCN1Cc1cccc(-c2cccc(-c3nc4ccccc4[nH]3)c2)c1 (stereo not given)?
A: Inhibition (Plasmodium falciparum [1]): 95%; Inhibition (Plasmodium falciparum [2]): 4%; Inhibition (HepG2): 24%

Q: Which Inhibition (Plasmodium falciparum [1]) does the source give for CC(C)CNCc1cccc(-c2ccc(CN(C(=O)NCCc3ccccc3)C3CCN(Cc4ccccc4)CC3)cc2)c1.O=C(O)C(F)(F)F here?
A: 98%

Q: What about the Inhibition (Plasmodium falciparum [2]) of the same compound?
A: 47%

Q: What about the Inhibition (HepG2) of the same compound?
A: 99%

Q: What does the source list for CCOc1cc(C(=O)NCCCN2CCN(c3cccc(Cl)c3)CC2)ccc1-c1nc2cc(Cl)c(F)cc2[nH]1?
A: Inhibition (Plasmodium falciparum [1]): 96%; Inhibition (Plasmodium falciparum [2]): 19%; Inhibition (HepG2): 16%

Q: Which Inhibition (Plasmodium falciparum [1]) does the source give for COc1ccccc1NC(=O)NC1CCN(CCCCCNC(=O)/C=C/c2ccc(Cl)c(Cl)c2)CC1 here?
A: 100%

Q: What about the Inhibition (Plasmodium falciparum [2]) of the same compound?
A: 15%

Q: What about the Inhibition (HepG2) of the same compound?
A: 4%

Q: Which results are given for CCOC(=O)c1c(-c2ccccc2)nc2c(sc3ccccc32)c1O?
A: Inhibition (Plasmodium falciparum [1]): 97%; Inhibition (Plasmodium falciparum [2]): 65%; Inhibition (HepG2): 2%

Source: ChEMBL document CHEMBL1157539, “Thousands of chemical starting points for antimalarial lead identification” (Nature, 2010)
